This is part of a sample that, as a whole, favours compounds with a hit. Of some 79,000 tested, about 15% had one in any assay. Cut-off read from the data, not from the text of the source: active = growth inhibition above about 70%; inactive = the rest.
Columns and labels:
[1] = NCI Yeast Anticancer Drug Screen. Data for the rad50 strain (AID 155);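 note: 0% = growth of vehicle-only cultures of the same strain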; conditions: S. cerevisiae rad50 strain growth inhibition; at 50.0 µM; active compounds read high
In short: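 DNA repair mutant yeast, compound exposure, growth read-out; inhibition is taken relative to vehicle.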

[2] = NCI Yeast Anticancer Drug Screen. Data for the mec2-1 strain (AID 157); conditions: S. cerevisiae mec2-1 strain, at 50.0 µM, active compounds read high
In short: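 Cells of the genetically defined mec2-1 yeast strain are incubated with test compound. Inhibition of growth is calculated against vehicle-treated controls.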

[3] = NCI Yeast Anticancer Drug Screen. Data for the sgs1 mgt1 strain (AID 161);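 note: 0% = growth of cultures given vehicle only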; conditions: S. cerevisiae sgs1 mgt1 strain, at 50.0 µM, active compounds read high
In short: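 Mutant yeast exposed to compound; growth scored against vehicle-only wells.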

[4] = NCI Yeast Anticancer Drug Screen. Data for the cln2 rad14 strain (AID 165);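 note: 0% = growth equal to vehicle treated cultures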; conditions: S. cerevisiae cln2 rad14 strain, at 50.0 µM, active compounds read high
In short: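 The screen exposed genetically defined yeast (cln2 rad14) to test compounds and scored growth inhibition relative to vehicle-treated controls.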

[5] = NCI Yeast Anticancer Drug Screen. Data for the bub3 strain (AID 167); conditions: S. cerevisiae bub3 mutant strain, at 50.0 µM, active compounds read high
In short: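 In this screen, a yeast mutant lacking normal mitotic checkpoint function is challenged with compound. Relative growth versus vehicle gives the inhibition value.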

[6] = NCI Yeast Anticancer Drug Screen. Data for the mlh1 rad18 strain (AID 175); conditions: S. cerevisiae mlh1 rad18 strain growth inhibition; at 50.0 µM; active compounds read high
In short: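 Compound-treated yeast growth, normalised to vehicle controls. Strain bears defined DNA repair mutations.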

Measured: growth inhibition

CCN(CC)CCN1C(=O)c2cccc3c(N)c(OC)cc(c23)C1=O
inactive: [1] 47.5% | [2] -27.8% | [3] -20.8% | [4] -11.9% | [5] -24.2% | [6] -48.3%

NC(CCCNc1nc(O)c(-c2ccccc2)c(=O)[nH]1)C(=O)O (centres undefined)
inactive: [1] -12.9% | [2] -24.4% | [3] -10.7% | [4] -44% | [5] -10.3% | [6] -3.55%

Cn1c(=O)nc(N)n(NC(=O)CCl)c1=O
inactive: [1] 30.6% | [2] 10.3% | [3] 23.6% | [4] 9.9% | [5] -6.6% | [6] 15.4%

Cc1cc(=O)c2ccccc2o1
inactive: [1] -5.15% | [2] -7.75% | [3] -1.3% | [4] -0.1% | [5] -18.9% | [6] -13.7%

COc1cc(C2c3cc4c(cc3[C@@H](OC3OC5CO[C@@H](C)OC5C(O)C3O)[C@H]3COC(=O)C23)OCO4)cc(OC)c1OC (some centres undefined)
inactive: [1] 2.4% | [2] -36.1% | [3] -21.9% | [4] 12.4% | [5] -16.7% | [6] -83.5%

CC1OC(n2cc(Cl)c(=O)[nH]c2=O)C=C(OC(=O)c2ccccc2)C1=O (centres undefined)
inactive: [1] -18.6% | [2] -27.4% | [3] -24.9% | [4] -16.8% | [5] -22.4% | [6] -28.9%

CC(=O)Nc1ccc(C(=O)N2C(=N)C(C#N)=C(O)/C2=C\c2ccc(Cl)c(Cl)c2)cc1
inactive: [1] -7.3% | [2] -5.7% | [3] -18.4% | [4] 1.3% | [5] -20.8% | [6] 2.15%

CCOC(=O)CCC(NC(=O)c1ccc(N(C)C=O)cc1)C(=O)OCC (centres undefined)
inactive: [1] 10.9% | [2] -6.8% | [3] -0.55% | [4] -6.8% | [5] 6.45% | [6] 12.3%

O=C(O)c1cc2c(c(C(=O)O)c1O)CCCC2
inactive: [1] 11.3% | [2] -19.6% | [3] 9.95% | [4] -23.2% | [5] -6.35% | [6] -4.85%

COC(=O)c1c(-c2ccc(OC)c(OC)c2)cn(C)c1C
inactive: [1] 19.4% | [2] 12.8% | [3] 21% | [4] -6.15% | [5] 10.5% | [6] 25.2%

OC1C2CC3C(C2)C13 (centres undefined)
inactive: [1] -25.6% | [2] -12.6% | [3] 2.25% | [4] 4.8% | [5] -18.4% | [6] -25.8%

N#CC1CCCC[N-]1.[NH-]CC[N-]CC[NH-].[Pt+4] (centres undefined)
inactive: [1] 57.9% | [2] 17.2% | [3] 53.6% | [4] -10.1% | [5] 4.05% | [6] 43%

CCNC(=O)C(C(=O)O)c1ccccc1 (centres undefined)
inactive: [1] 1.8% | [2] -5.55% | [3] 5.15% | [4] -21.1% | [5] -13.9% | [6] 5.2%

O=C1OC(/C=C/c2ccccc2)C(=O)C1=O (centres undefined)
inactive: [1] -4% | [2] -4.55% | [3] -3.9% | [4] 25.4% | [5] -9.75% | [6] -9.95%

Cc1ccc(S(=O)(=O)NC(CO)C(=O)O)cc1 (centres undefined)
inactive: [1] -1.1% | [2] -18.6% | [3] -30.4% | [4] -24.6% | [5] -46% | [6] -9.65%

CCC(=O)NC(C(=O)O)C(C)(C)S (centres undefined)
inactive: [1] -0.4% | [2] -3.65% | [3] 0.1% | [4] 5.9% | [5] 2.4% | [6] -3.95%

CN(C)/C=N/c1cc(=O)n(C)c(=O)n1C
inactive: [1] 48.2% | [2] 13.4% | [3] 1.85% | [4] 2.9% | [5] -18.1% | [6] -16.4%

COc1cc2c(c([N+](=O)[O-])c1)NC(=O)C(c1ccccc1)S2 (centres undefined)
inactive: [1] -15.9% | [2] -12.3% | [3] -3.45% | [4] 23.1% | [5] 15.9% | [6] -3.95%

C=COC(=O)N1CCCCC1
inactive: [1] -5.75% | [2] 15.8% | [3] 0.5% | [4] -13.7% | [5] -30.1% | [6] 27.4%

Reference: PubChem BioAssay (NCI)
